From PubChem BioAssay (Tox21)
Records with an inconclusive call do not appear. Entries that show only a call come without a potency. Calls of active or inactive are those of the source. The call rests on the fitted dose curve; in most records, active means well fitted activation curve with a large enough effect; inconclusive means small, poorly fitted or top-dose-only effect; inactive means flat fitted curve, though single readings scatter. Positions of bridges follow the written chain, without caps; N, C: chain ends. Non-standard residues stand in square brackets, D forms with d. Residues, ends and D or L forms follow the SMILES beside them. *: point of attachment. X1 = CC[C@@H](C)[C@@H](N)C1=N[C@H](C(=O)*)CS1; d(aIle) = CC[C@H](C)[C@@H](N)C(=O)O; dOrn = NCCC[C@@H](N)C(=O)O

Assay: qHTS assay to identify small molecule phospholipidosis (PLD) inducers (AID 1259344)
Details: HepG2 phospholipidosis, LipidTOX Red imaging, 24 h; series mostly up to 38.3 µM
Procedure, shortened: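 Fluorescent phospholipid staining (LipidTOX Red) measured by automated microscopy in fixed HepG2 cells after 24 h treatment; nuclei counterstained with Hoechst 33342; amiodarone as reference inducer.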

SMILES	Potency
O=C(O)COc1ccccc1/C=N/NC(=O)c1ccncc1	inactive
CC[C@@H](C)[C@@H](N)C1=N[C@H](C(=O)N[C@@H](CC(C)C)C(=O)N[C@@H](CCC(=O)O)C(=O)N[C@@H](C(=O)N[C@@H]2CCCCNC(=O)[C@@H](CC(N)=O)NC(=O)[C@@H](CC(=O)O)NC(=O)[C@@H](Cc3cnc[nH]3)NC(=O)[C@@H](Cc3ccccc3)NC(=O)[C@@H]([C@H](C)CC)NC(=O)[C@@H](CCCN)NC2=O)[C@@H](C)CC)CS1 (X1-LE[d(aIle)][dK][dOrn][dI][dF][dH][dD][dN]; lactam 4-C)	inactive
CC1(C)S[C@@H]2[C@H](N3C(=O)C(c4ccccc4)NC3(C)C)C(=O)N2[C@H]1C(=O)O (stereo partly drawn)	inactive
CCN(CC)CC#CCOC(=O)C(O)(c1ccccc1)C1CCCCC1 (stereo not drawn)	inactive
O=C(O)CCCC/C=C(\c1ccccc1)c1cccnc1	inactive
CO/N=C(\C(=O)N[C@@H]1C(=O)N2C(C(=O)O)=C(COC(C)=O)CS[C@H]12)c1csc(N)n1 (stereo in doubt)	inactive
CC(=O)Nc1ccc(OC(C)=O)cc1	inactive
CCN(CC)CCOC[C@H]1O[C@@H](O)[C@H](OCCN(CC)CC)[C@@H](O)[C@@H]1O	inactive
C=CC1=C(C(=O)O)N2C(=O)[C@@H](NC(=O)/C(=N/OCC(=O)O)c3csc(N)n3)[C@H]2SC1 (stereo in doubt)	inactive
C=N[C@@H](C(=O)N[C@@H]1C(=O)N2[C@@H]1SC(C)(C)[C@@H]2C(=O)O)c1ccccc1	inactive
CC[C@H]1OC(=O)[C@H](C)C(=O)[C@H](C)[C@@H](O[C@@H]2O[C@H](C)C[C@H](N(C)C)[C@H]2O)[C@](C)(OC)C[C@@H](C)C(=O)[C@H](C)[C@H]2N(CCCCn3cnc(-c4cccnc4)c3)C(=O)O[C@]12C	inactive
Cc1c(N)nc([C@H](CC(N)=O)NC[C@H](N)C(N)=O)nc1C(=O)N[C@H](C(=O)N[C@H](C)[C@@H](O)[C@H](C)C(=O)N[C@H](C(=O)NCCc1nc(-c2nc(C(=O)NCCCCN=C(N)N)cs2)cs1)[C@@H](C)O)[C@@H](O[C@@H]1O[C@@H](CO)[C@@H](O)[C@H](O)[C@@H]1O[C@H]1O[C@H](CO)[C@@H](O)[C@H](OC(N)=O)[C@@H]1O)c1cnc[nH]1	inactive
NC(=O)CC[C@@H]1NC(=O)[C@H](Cc2ccccc2)NC(=O)[C@H](Cc2ccc(O)cc2)NC(=O)[C@@H](N)CSSC[C@@H](C(=O)N2CCC[C@H]2C(=O)N[C@@H](CCCN=C(N)N)C(=O)NCC(N)=O)NC(=O)[C@H](CC(N)=O)NC1=O	inactive
NCC(O)CC(=O)O (stereo not drawn)	inactive
C[N+](C)(C)CCOP(=O)(O)OP(=O)([O-])OC[C@H]1O[C@@H](n2ccc(N)nc2=O)[C@H](O)[C@@H]1O	inactive
CCOc1ccc(S(=O)(=O)O)c2cccnc12	inactive
NC(N)=NCCCCN=C(N)N	inactive
N[C@H](CO)C(=O)O	inactive
CC(=O)N[C@@H](C=O)[C@H](O)[C@H](O)[C@@H](O)CO	inactive
COc1ccc(/C=N/NC(=O)c2ccncc2)c(C(=O)O)c1OC	inactive
OCCCNc1ccccc1	inactive
N[C@@H](Cc1cnc[nH]1)C(=O)O	inactive
CC(=O)OCC1=C(C(=O)O)N2C(=O)[C@@H](NC(=O)Cc3ccccc3)[C@H]2SC1	inactive
CCOC(=O)COc1ccc2c(=O)cc(-c3ccccc3)oc2c1	inactive
Cc1cc(=O)c(C(=O)N[C@@H](C(=O)N[C@@H]2C(=O)N3C(C(=O)O)=C(CSc4nnnn4C)CS[C@H]23)c2ccc(O)cc2)c[nH]1	inactive
CCCCCCCCCC(=O)NO	inactive
CC[C@H]1OC(=O)C[C@@H](O)[C@H](C)[C@@H](O[C@@H]2O[C@H](C)[C@@H](O[C@H]3C[C@@](C)(O)[C@@H](O)[C@H](C)O3)[C@H](N(C)C)[C@H]2O)[C@@H](CC=O)C[C@@H](C)C(=O)/C=C/C(C)=C/[C@@H]1CO[C@@H]1O[C@H](C)[C@@H](O)[C@@H](OC)[C@H]1OC	inactive
CCCCCCCCCCCCCCCC(=O)OC[C@H](COP(=O)([O-])OCC[N+](C)(C)C)OC(=O)CCCCCCCCCCCCCCC	inactive
